In PubChem BioAssay AID652048 (National Center for Advancing Translational Sciences (NCATS), 2013) one finds max activation data, which are given here for 55 compounds.

Where “and” joins values, the source holds several entries; their conditions need not be identical. Equal values may be shown once. The campaign covered roughly 410,000 compounds. About 2,400 (0.59%) were called active. No stated cut-off is given here; in the data, active means max activation above about 30%; inactive means the rest. The entries come from a sample that favours actives as a whole. Where a structure was tested more than once in an assay, its records may differ in their call.

D(3) dopamine receptor (Homo sapiens), sequence (P35462 whole entry, looked up): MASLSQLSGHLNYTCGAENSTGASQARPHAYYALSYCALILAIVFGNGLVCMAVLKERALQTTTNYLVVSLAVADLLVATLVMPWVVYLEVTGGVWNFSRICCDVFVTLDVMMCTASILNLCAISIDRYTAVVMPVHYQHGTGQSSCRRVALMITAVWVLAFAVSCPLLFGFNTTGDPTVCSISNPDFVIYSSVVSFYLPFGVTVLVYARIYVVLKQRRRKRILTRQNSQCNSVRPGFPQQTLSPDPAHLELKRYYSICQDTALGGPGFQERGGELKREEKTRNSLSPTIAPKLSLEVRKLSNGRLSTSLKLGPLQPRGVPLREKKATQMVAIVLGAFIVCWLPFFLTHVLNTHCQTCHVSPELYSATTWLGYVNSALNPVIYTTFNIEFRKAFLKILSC

This assay addresses D(3) dopamine receptor (Homo sapiens) (UniProt P35462). In words: qHTS of D3 Dopamine Receptor Agonist: qHTS. Further: 0% is about no effect. The note with it: D3R DiscoveRx beta-arrestin cells, luminescence, 90 min; stronger effect = higher value. The method in brief:
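Agonist mode: compounds and dopamine controls were applied to plated cells for 90 min at 37 degrees C after an overnight attachment at 1500 cells/well. Luminescent read-out followed 30 - 60 minutes at room temperature with DiscoveRx detection reagent.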
Background: qHTS replaces the single test concentration by a dilution series.
In the case of `COc1cc(CNCCSc2nnnn2C)ccc1OCc1ccc(Cl)cc1Cl`, the max activation is -19% (inactive).

Take `O=S(=O)(c1ccc(OCC(O)CN2CCN(c3ccccc3Cl)CC2)cc1)N1CCOCC1` (stereo not given): the max activation is 7.66% (inactive).

On to `Cc1cccc(C(=O)OCC(=O)Nc2sccc2C(N)=O)c1C`, for which the max activation is 3.92% (inactive).

As for `Cc1cnc(CN(C)C(=O)CC2C(=O)NCCN2Cc2cccc(F)c2F)[nH]1` (stereo not given), the max activation was 4.65% (inactive).

Turning to `CCOC(=O)N1CCN(Cc2nc3cc(NC(=O)CC)ccc3n2CC)CC1`, the max activation was -5.31% (inactive).

Consider `N#Cc1ccc(-c2ccc(Cl)cc2)nc1Oc1ccc(F)cc1`, for which the max activation is 34.7% (active).

For the compound `CCCc1c2oc(C(=O)O)cc(=O)c2cc2c(=O)cc(C(=O)O)n(CC)c12`, the max activation was -9.91% (inactive).

On to `O=S(=O)(c1ccc2nc(NCc3ccccc3Cl)ccc2c1)N1CCCCC1`, for which the max activation is -23.2% (inactive).

As for `CCCn1c2ccccc2c2cnn(CC(=O)N3CCCC(C(=O)OCC)C3)c(=O)c21` (stereo not given), the max activation is 6.55% (inactive).

Turning to `CCOc1ccc(NC(=O)CN2CCN(CC(=O)Nc3ccc(OC)cc3)CC2)cc1`, the max activation is 10.4% (inactive) and 34.5% (active).

As to `COc1ccc2c(c1)c(=Cc1ccc(N(C)C)cc1)c1cc(-c3ccccc3)[n+](C)n12`, the max activation is 1.19% (inactive).

Take `COc1ccc(-c2cc(-c3nc(-c4cc(OC)c(OC)c(OC)c4)no3)[nH]n2)c(OC)c1`: the max activation was 5.61% (inactive).

For `Cc1cccc(C(CC(=O)NCC2(c3ccccc3)CCCC2)c2ccccc2)c1O` (stereo not given), the max activation is -11.1% (inactive).

As to `Cc1onc(-c2ccc(F)cc2F)c1C(=O)Nc1cccc(C(F)(F)F)c1`, the max activation was -14.1% (inactive).

`Cc1ccc(-c2nc(COC(=O)c3c(C)noc3C)cs2)cc1`: the max activation is 32.5% (active).

On to `Cc1cc(NS(=O)(=O)c2ccc(NC(=O)c3ccccc3C)cc2)nc(C)n1`, for which the max activation was 0.492% (inactive).

`Cc1ccc(OCCSc2nc(C)c(Cc3ccccc3)c(=O)[nH]2)cc1`: the max activation is 4.35% (inactive).

On to `CC(C)Oc1ccc(CNC(=O)C2CCN(c3nc4ccccc4n(C)c3=O)CC2)cc1`, for which the max activation is -5.52% (inactive).

Take `N#Cc1ccccc1Cn1cnc2nc3c(cc2c1=O)CCCC3`: the max activation is -7.33% (inactive).

In the case of `Cc1cccc(N2CCN(S(=O)(=O)c3ccc4[nH]c5c(c4c3)CCCCC5)CC2)c1C`, the max activation is -5.55% (inactive).

For the compound `CC1(C)S[C@@H]2[C@H](N=CN3CCCCCC3)C(=O)N2[C@H]1C(=O)O`, the max activation is -22.5% (inactive).

Regarding `Cc1cc(C)c(NC(=O)Cn2c(SCC(=O)NCc3ccccc3)nc3ccccc32)c(C)c1`, the max activation was -11.4% (inactive).

Take `N#C/C(=C\c1cccc(F)c1)c1nc(-c2cc3c(ccc4ccccc43)oc2=O)cs1`: the max activation is 4.13% (inactive).

Take `Fc1ccc2[nH]c3c(N4CCSCC4)ncnc3c2c1`: the max activation was 42.3% (active).

As for `COc1ccc(C(=O)c2oc3ccccc3c2NC(=O)COc2cccc(C)c2)cc1`, the max activation is -8.79% (inactive).

Turning to `Cc1oc2ccc(O)c(CN3CCCCC3)c2c1C(=O)Nc1cccc(C(F)(F)F)c1`, the max activation was 0.725% (inactive).

As for `COc1cccc(CNC(=O)CN2C(=O)CCc3cc(S(=O)(=O)N4CCOCC4)ccc32)c1`, the max activation is 7.79% (inactive).

On to `CC1CCN(C(=O)COC(=O)c2cc(=O)[nH]c3ccccc23)CC1`, for which the max activation is -2.85% (inactive).

On to `OC(COc1cccc2ccccc12)CN1CCN(c2ccccn2)CC1` (stereo not given), for which the max activation was 66.5% (active).

Regarding `COc1cc(OC)cc(C(=O)NCC(=O)N2CCCCCCC2)c1`, the max activation was -0.951% (inactive).

With `C/C(=N\NC(=O)CNc1cccc2ccccc12)c1ccc(Br)s1`, the max activation was 30.4% (active).

As for `O=C(CC[C@H]1O[C@@H](n2ccc(=O)[nH]c2=O)[C@H](O)[C@@H]1O)N[C@H](Cc1ccccc1)C(=O)NCCCN1CCCC1=O`, the max activation is -10.2% (inactive).

Take `O=C1C(c2[nH]c3ccccc3c2O)=Nc2ccccc21`: the max activation was -8.96% (inactive).

On to `Cc1cc(C)cc(Nc2ncnc3onc(-c4ccc(F)cc4)c23)c1`, for which the max activation was 9.02% (inactive).

For `COc1ccc(-n2nnc(-c3nsc(NC(=O)c4ccc(C)c(C)c4)n3)c2C)cc1Cl`, the max activation is 41.8% (active).

Consider `CC(=O)Nc1cccc(NC(=O)CSc2cn(CC(=O)N3CCCC3)c3ccccc23)c1`, for which the max activation was 11.5% (inactive).

For `COc1ccc(N2CC(C(=O)NCCN3C(=O)S/C(=C\c4cccnc4)C3=O)CC2=O)c(OC)c1` (stereo not given), the max activation was 2.93% (inactive).

For `COc1ccccc1NC(=O)c1sc2nc(C)c(C(=O)Nc3ccc(Cl)cc3)c(-c3ccc(Br)cc3)c2c1N`, the max activation is -10.3% (inactive).

Turning to `CS(=O)(=O)NC(=O)CCC/C=C\C[C@H]1C(=O)C[C@@H](O)[C@@H]1/C=C/[C@H](O)COc1ccccc1`, the max activation was -14.2% (inactive).

For the compound `O=C(OCc1ccccc1)c1ccc(O)cc1`, the max activation was 3.77% (inactive).

Consider `CCN(CCCNC(=O)c1c(C)oc2ncn(CC(C)C)c(=O)c12)Cc1ccccc1`, for which the max activation was -16.4% (inactive).

For `CCOc1ccccc1N(CC)C(=O)c1cc2ccc3cccnc3c2[nH]1`, the max activation is 8.81% (inactive).

As to `COc1ccc(C(=O)Nc2cccc(C(=O)OCc3cc(=O)n4c5c(sc4n3)CCCC5)c2)cc1`, the max activation is -9.48% (inactive).

As to `Cc1ccc(NC(=O)c2nc(S(=O)(=O)Cc3cccc(C)c3)ncc2Cl)cc1`, the max activation was -23.7% (inactive).

Regarding `COc1cc(C(=O)NCC(=O)N2CC=C(c3ccccc3)CC2)cc(OC)c1OC`, the max activation is -3.75% (inactive).

`COc1ccc(-c2noc(CCC(=O)N3CCN(c4cccc(C)c4)CC3)n2)cc1`: the max activation was 35.7% (active).

Regarding `Cc1cccc(CNC(=O)c2cnc3sc(N4CCCCC4)nn3c2=O)c1`, the max activation is 6.54% (inactive).

On to `S=c1[nH]nc(-c2cccs2)n1/N=C/c1cn(-c2ccccc2)nc1-c1ccc(Cl)cc1`, for which the max activation was 44.2% (active).

Regarding `Cc1cc(C)cc(NC(=O)N(C)Cc2ccccc2)c1`, the max activation is -3.6% (inactive).

Regarding `COc1ccc(N2CCN(S(=O)(=O)c3ccc(-c4coc(C)n4)cc3)CC2)cc1`, the max activation was 1.53% (inactive).

For `CCc1ccc(CNCc2c(C(=O)O)n(Cc3ccc(F)cc3Cl)c3cc(OC)ccc23)cc1`, the max activation is -22.5% (inactive).

For the compound `CCn1c(C)c(C)c2cc(C(=O)N3CCN(c4cccc(C)c4C)CC3)ccc21`, the max activation was 5.02% (inactive) and 95.9% (active).

For `COc1cccc(N2CCN(C(=O)CCCCCn3c(=O)[nH]c4ccccc4c3=O)CC2)c1`, the max activation is -3.38% (inactive).

As for `Cc1noc(C)c1C(=O)Nc1ccccn1`, the max activation was 31.1% (active).

`Cc1ccc(CSc2nc3cccnc3n2Cc2ccc(C(=O)NC3CC3)cc2)cc1`: the max activation is 2.04% (inactive).
